# Test results taken from PubChem BioAssay.
# Calls of active or inactive are those of the source.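 How the source made its calls, unless noted: active means inhibition at or above 50% at 10 µM; inactive means inhibition below 50%.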
# Tests used:
# [1] = inhibitors of TNFa-induced NFkB p65 translocation, primary screen, imaging, HUVEC, MLSMR starter and 10KST1 sets (AID 438;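 active means inhibition above 20% together with a positive visual image hit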;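 further: compound added about 3h40 before a 20 min TNFalpha stimulation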;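 on inhibition: signal is the nuclear over cytoplasmic p65 intensity ratio per well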); conditions: HUVEC TNFa-induced p65 nuclear translocation; cell count: measured here: nuclei count (cytotoxicity indicator), at 2.08 µM; inhibition: at 2 µM, stronger effect = higher value, 0% TNFa-plus-vehicle, 100% no-TNFa wells
# [2] = reduction of polyQ htt aggregates in cells – imaging, exon1htt(103Q)mCFP cells, high-content imaging, primary screen (AID 483;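 active means visual image review flags a hit and inhibition of aggregation exceeds 20%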;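 further: compound exposure lasted 3 days before fixation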;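 on nuclei count: percent of the per-plate median nuclei count of sample wells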); conditions: exon1htt(103Q)mCFP cell line, aggregate imaging, at 2 µM; inhibition of aggregation: stronger effect = higher value; nuclei count: measured here: cell count, toxicity
# [3] = endothelial E-selectin expression blockers – imaging, HUVEC, immunofluorescence, MLSMR starter and 10KST1 sets, primary screen (AID 487;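 active means visually confirmed hit in the image check and inhibition above 20%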;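 on inhibition: signal is fraction of cell area covered by stained E-selectin grains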;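 on nuclei count: 100% = median nuclei count of all wells on the same plate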); conditions: HUVEC TNFalpha-induced E-selectin immunofluorescence imaging, at 2 µM; inhibition: stronger effect = higher value; nuclei count: measured here: cell number, toxicity
# [4] = biological target: Voltage-gated potassium channel subunit beta-2 (Rattus norvegicus) (UniProt P62483); experiment: inhibitors of rat Kvbeta2 reductase activity – biochemical, NADPH fluorescence, primary screen (AID 622;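 active means fluorescence slope higher than the sample average by over 3 SD, cut at about -0.22 in these data, passing the limit was not always enough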;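 further: slope of raw intensity against log time taken from 70 to 1610 s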); conditions: recombinant KvBeta, 4-cyanobenzaldehyde reduction, at 10 µM, stronger effect = higher value
# Sequence of Voltage-gated potassium channel subunit beta-2 (Rattus norvegicus) (P62483 whole entry, looked up): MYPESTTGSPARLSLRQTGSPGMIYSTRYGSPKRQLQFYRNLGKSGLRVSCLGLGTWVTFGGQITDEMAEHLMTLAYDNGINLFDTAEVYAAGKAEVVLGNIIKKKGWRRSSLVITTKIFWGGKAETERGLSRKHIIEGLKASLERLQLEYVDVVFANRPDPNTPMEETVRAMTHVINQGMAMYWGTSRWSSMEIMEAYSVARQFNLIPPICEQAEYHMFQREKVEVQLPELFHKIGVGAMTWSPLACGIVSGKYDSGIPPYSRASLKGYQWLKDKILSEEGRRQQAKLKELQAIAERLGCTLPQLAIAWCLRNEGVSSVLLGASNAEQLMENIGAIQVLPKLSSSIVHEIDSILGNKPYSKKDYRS
# [5] = biological target: Voltage-gated potassium channel subunit beta-2 (Rattus norvegicus) (UniProt P62483); experiment: enhancers of rat Kvbeta2 NADPH turnover – biochemical, NADPH fluorescence, primary screen (AID 623;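 active means NADPH fluorescence slope more negative than the mean of all samples by about 3 SD, 99.7% confidence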;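 further: fluorescence intensity change per second fitted from 20 to 320 s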); conditions: Recombinant KvBeta, NADPH fluorescence decrease slope, 10 min; at 10 µM; stronger effect = lower value
# [6] = biological target: Alpha-2C adrenergic receptor (Homo sapiens) (UniProt P18825); experiment: compounds altering alpha2C-coupled GIRK flux – cell-based, HEK293 alpha2C/GIRK1/2, thallium flux, primary screen (AID 624;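 active means fluorescence slope after compound addition differing from the mean of all screened samples at 99.7% confidence, in either direction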;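 further: slope of fluorescence ratio to pre-addition baseline per second over 15 to 24 s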); conditions: thallium flux BTC fluorescence, at 10 µM, actives lie on both sides
# Sequence of Alpha-2C adrenergic receptor (Homo sapiens) (P18825 whole entry, looked up): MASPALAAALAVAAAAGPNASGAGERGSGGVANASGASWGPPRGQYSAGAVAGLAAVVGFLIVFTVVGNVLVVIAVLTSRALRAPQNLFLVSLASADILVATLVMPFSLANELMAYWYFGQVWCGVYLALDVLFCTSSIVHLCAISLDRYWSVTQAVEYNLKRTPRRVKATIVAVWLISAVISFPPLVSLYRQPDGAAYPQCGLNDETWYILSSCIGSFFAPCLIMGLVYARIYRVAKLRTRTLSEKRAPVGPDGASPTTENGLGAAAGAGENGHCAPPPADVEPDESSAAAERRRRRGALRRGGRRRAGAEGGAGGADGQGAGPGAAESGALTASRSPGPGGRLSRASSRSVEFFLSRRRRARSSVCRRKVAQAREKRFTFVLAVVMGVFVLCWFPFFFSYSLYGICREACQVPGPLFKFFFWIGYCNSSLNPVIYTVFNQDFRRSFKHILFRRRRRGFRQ
# [7] = blockers of RIG-like receptor reporter activation – cell-based, Sendai virus stimulus, luciferase, 10K MLSCN set, TLR/RLR signaling modifier project, primary screen (AID 602276); conditions: HEK293 RL24 IRF3 luciferase reporter, at 10 µM, stronger effect = higher value;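 further: firefly luciferase from ISG56 promoter only with Renilla not read in this screen; 0% = Sendai virus plus DMSO and 100% = medium plus DMSO without virus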
# [8] = TLR3 IRF3 reporter activation blockers – cell-based, poly I:C stimulus, luciferase, 10K MLSCN set, primary screen (AID 602277;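 active means inhibition of the reporter signal at or above 50%; inactive means inhibition below 50%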); conditions: HEK293-TLR3 RL24 IRF3 luciferase reporter, at 10 µM, stronger effect = higher value
Structure (SMILES),cell count [1],inhibition [1],inhibition of aggregation [2],nuclei count [2] [%],inhibition [3],nuclei count [3] [%],fluorescence slope [4],NADPH fluorescence slope [5],slope [6],inhibition [7],inhibition [8]
COc1ccc(-c2nnc(SCC(=O)c3cc(C)n(Cc4cccs4)c3C)o2)cc1,497,-13.7% (inactive),-13.1% (inactive),97.7,-129% (inactive),161,-0.559 (inactive),5.5e-05 (inactive),0.00615 (inactive),-5.7% (inactive),-11.8% (inactive)
CCC(C)(C(=O)NC1CCCC1)N(Cc1cccs1)C(C)=O (stereo not drawn),472,6.2% (inactive),-9.4% (inactive),115,-15% (inactive),93.8,-0.491 (inactive),-1.6e-05 (inactive),0.00646 (inactive),14.8% (inactive),24.4% (inactive)
CCc1cc(=O)n2[nH]c(C)c(-c3ccccc3OC)c2n1,595,2.8% (inactive),42.7% (inactive),64.6,-38.4% (inactive),96.2,-0.592 (inactive),-2.9e-05 (inactive),0.00657 (inactive),4.14% (inactive),16.3% (inactive)
O=C1c2ccccc2C(=O)N1CCC(=O)N1CCc2ccccc21,359,5.9% (inactive),22.4% (inactive),92.8,-71.6% (inactive),109,-0.393 (inactive),-2.1e-05 (inactive),0.005 (inactive),-1.4% (inactive),-26.2% (inactive)
CC1CN(Cc2nc3c(c(=O)[nH]c(=O)n3C)n2CC(N)=O)CC(C)O1 (stereo not drawn),780,-7.4% (inactive),-1.9% (inactive),112,-33% (inactive),111,-0.567 (inactive),-3.9e-05 (inactive),0.00597 (inactive),12.8% (inactive),20.4% (inactive)
CCCc1cc(C(=O)Nc2sc3c(c2C#N)CCC3)no1,633,-2.9% (inactive),11.9% (inactive),95.8,-34.8% (inactive),116,-0.568 (inactive),-2.8e-05 (inactive),0.00643 (inactive),7.08% (inactive),10.9% (inactive)
CCCC(=O)Nc1ccccc1-c1nnn(CC(=O)Nc2ccc(OCC)cc2)n1,369,3% (inactive),-6.8% (inactive),97.4,-7.5% (inactive),94.3,-0.444 (inactive),-0.000123 (inactive),0.00619 (inactive),12.2% (inactive),9.95% (inactive)
CCC(=O)Nc1ccc(Cl)c(NC(=O)C(C)C)c1,410,0.3% (inactive),-10.3% (inactive),105,-111% (inactive),81.5,-0.47 (inactive),-3.3e-05 (inactive),0.00567 (inactive),5.28% (inactive),25.2% (inactive)
Cc1cc(=O)n(C)c(=O)n1CCCCCN1CCCC1,655,2.2% (inactive),-3.3% (inactive),106,-52% (inactive),102,-0.51 (inactive),-1.1e-05 (inactive),0.00473 (inactive),19.1% (inactive),25.3% (inactive)
CCc1c(C)nc2ncnn2c1N1CCC(C(=O)NCc2cccc(OC)c2)CC1,716,-5.5% (inactive),-13.4% (inactive),66,-34.8% (inactive),116,-0.499 (inactive),-4.5e-05 (inactive),0.00565 (inactive),5.24% (inactive),1.67% (inactive)
O=C(CCSc1nc(-c2ccco2)cc(C(F)(F)F)n1)Nc1ccc2c(c1)OCO2,429,1.8% (inactive),30.3% (inactive),95.1,-52.9% (inactive),161,-0.386 (inactive),2.5e-05 (inactive),0.00312 (inactive),-4.65% (inactive),-14.1% (inactive)
Cc1nnc2c3ccccc3c(-c3ccccc3)nn12,481,-4.4% (inactive),-5.8% (inactive),92.4,-3.3% (inactive),108,-0.301 (inactive),-4.7e-05 (inactive),0.00584 (inactive),68% (active),61.1% (active)
O=C(CC(=O)c1cc(Cl)ccc1O)c1ccccc1,435,3.8% (inactive),-1.9% (inactive),99.3,-68.1% (inactive),126,-0.41 (inactive),2.8e-05 (inactive),0.00798 (inactive),-30.5% (inactive),-67.7% (inactive)
Cc1ccc(S(=O)(=O)N2CCCC2C(=O)OCc2nc3ccccc3s2)cc1 (stereo not drawn),459,-1.1% (inactive),4.3% (inactive),116,-89% (inactive),110,-0.519 (inactive),-5.7e-05 (inactive),0.00533 (inactive),8.31% (inactive),25.2% (inactive)
CCN(CC(=O)Nc1ccc(S(N)(=O)=O)cc1)S(=O)(=O)c1cc(C)ccc1OC,432,-0.3% (inactive),-6.5% (inactive),118,-51.7% (inactive),132,-0.425 (inactive),-4.7e-05 (inactive),0.0034 (inactive),-18.9% (inactive),19.6% (inactive)
COc1cc2c(cc1OC)C(C)N(C(=O)Cn1ncc3c1-c1ccccc1OC3)CC2 (stereo not drawn),697,-4.8% (inactive),-21.5% (inactive),114,-39.6% (inactive),117,-0.587 (inactive),-3.4e-05 (inactive),0.008 (inactive),7.96% (inactive),17.3% (inactive)
Cc1c(C)n(C)c2ccc(C(=O)NCc3cccs3)cc12,461,-9.2% (inactive),19.4% (inactive),83.8,11.8% (inactive),93.5,-0.505 (inactive),-3e-05 (inactive),0.00486 (inactive),-5.31% (inactive),-32.8% (inactive)
C/C=C/Cn1c(SCCCc2ccccc2)nc2c1c(=O)[nH]c(=O)n2C,658,-6.4% (inactive),-13.8% (inactive),101,-13.9% (inactive),102,-0.517 (inactive),-1.9e-05 (inactive),0.00629 (inactive),1.4% (inactive),5.27% (inactive)
CCc1nc(N)c(C#N)c(-c2ccc(OC)c(OC)c2)c1C,628,-4.4% (inactive),-13.8% (inactive),98.5,-37% (inactive),111,-0.384 (inactive),1e-05 (inactive),0.00633 (inactive),16.9% (inactive),21.8% (inactive)
C=CCN=C1SCC(=O)N1S(=O)(=O)c1ccc(C)cc1,342,-0.2% (inactive),3.3% (inactive),91.1,-135% (inactive),124,-0.364 (inactive),-6.1e-05 (inactive),0.00404 (inactive),5.91% (inactive),11.1% (inactive)
COc1ccc(-c2ccc(=O)n(Cc3cc(=O)n4ccccc4n3)n2)cc1,789,-6.4% (inactive),-19.1% (inactive),99.5,-101% (inactive),140,-0.108 (inactive),-3.8e-05 (inactive),0.00509 (inactive),7.67% (inactive),12.2% (inactive)
Cc1c(NC(=O)c2noc3c2CCc2ccccc2-3)c(=O)n(-c2ccccc2)n1C,620,-3.4% (inactive),-4.3% (inactive),110,-79.6% (inactive),116,-0.474 (inactive),2.6e-05 (inactive),0.0062 (inactive),2.37% (inactive),-5.2% (inactive)
O=S(=O)(c1ccccc1)c1nc(-c2cccs2)oc1NCC1CCCO1 (stereo not drawn),566,-1.8% (inactive),11.4% (inactive),108,-17.9% (inactive),104,-0.538 (inactive),5.1e-06 (inactive),0.00406 (inactive),-17.6% (inactive),-20.5% (inactive)
Cc1cc(C)nc(NC2=NCC(=O)N2c2ccccc2Br)n1,899,-1.7% (inactive),-2.1% (inactive),92.9,-29.3% (inactive),115,-0.4 (inactive),9.8e-06 (inactive),0.00564 (inactive),17.3% (inactive),40.3% (inactive)
COc1ccc(OC)c(S(=O)(=O)N2c3ccccc3CC2C)c1 (stereo not drawn),609,-6.3% (inactive),4.4% (inactive),84.6,-32% (inactive),123,-0.566 (inactive),2.6e-06 (inactive),0.00606 (inactive),5.85% (inactive),21.2% (inactive)
O=C(NC12CC3CC(CC(C3)C1)C2)N1CCN(C(=O)C2CCCO2)CC1 (stereo not drawn),434,-10.3% (inactive),-18.6% (inactive),100,-186% (inactive),0.2,-0.392 (inactive),-7.1e-05 (inactive),0.00603 (inactive),18% (inactive),11.1% (inactive)
COCCCNC(=O)Cn1cc2c(n1)CCC(C)C2 (stereo not drawn),767,-6.1% (inactive),-6% (inactive),104,-27.6% (inactive),121,-0.652 (inactive),2.7e-06 (inactive),0.00615 (inactive),4.22% (inactive),12.1% (inactive)
CCc1[nH]nc2c1C(c1ccncc1)C(C#N)=C(N)O2 (stereo not drawn),355,2.9% (inactive),-6% (inactive),109,-29.1% (inactive),123,-0.507 (inactive),-3.3e-05 (inactive),0.00643 (inactive),-2.35% (inactive),3.94% (inactive)
